Compound activity (PubChem BioAssay)
The entries come from a sample that favours hits as a whole.
VDR inh = vitamin D3 receptor (human) inhibition | Potency, µM, without a hit: max response, negative = inhibition, most hits filed as inhibitors | 400,000 compounds, 0.93% hits | P11473 | VDR-SRC2-3 peptide fluorescence polarization, 2 h | AID 504847; note: % is set by controls: 0 for no effect and ±100 for the full control effect
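Fluorescence polarization assay measuring small-molecule disruption of VDR binding to the coregulator peptide SRC2-3. Compounds were pin-transferred (23 nl) into the reagent mix and incubated 2 h at room temperature before reading.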
Sfp inh = inhibitors of Bacillus subtilis Sfp phosphopantetheinyl transferase; Biochemical Sfp PPTase activity, qHTS; Potency, µM, for the others: largest response in the series, negative = inhibition, usual class: inhibitors; 310,000 compounds, 3.5% hits;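 note: the enzyme is Sfp with the accession as filed and its product quenches rhodamine fluorescence; 0% = enzyme reaction without inhibitor and -100% = no enzyme wells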
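Buffer: 50 mM Hepes-Na pH 7.6, 10 mM MgCl2, 0.01% Nonidet P-40, 0.01% BSA. Enzyme 15 nM, pre-exposed to compound 15 min; substrates then added and fluorescence change tracked over 30 min.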
Glioma ERSR ind = ER stress response induction in glioma | U87-MG GRP78 promoter luciferase reporter, 16 h | Potency, µM, for the others: at the highest dose activation, hits mostly activators | AID 602332 | 420,000 compounds, 0.02% hits; note: series mostly up to about 76 µM; % of control where 0% means no effect; nearly all actives have a fitted effect of over 35% in size
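Stably transfected U87-MG human glioma cells carrying a GRP78-based luminescent sensor were seeded at 1000 cells/well, pin-dosed with compounds and incubated 16 h. Luciferase reagent was then added, and end-point luminescence was read after 10 min at room temperature.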
G9a block = G9a (human) methyltransferase inhibition. Q96KQ7. G9a H3K9 monomethylation, AlphaScreen, 2 h. Potency, µM (series often up to 102 µM), for inactives: at the highest dose activity, negative = inhibition, actives largely listed as inhibitors. 350,000 compounds, 8.8% hits. AID 504332; note: % is set by controls: 0 for no effect and ±100 for the full control effect; nearly all actives have a fitted effect of over 75% in size
Target sequence (Q96KQ7 913-1193 limits assumed): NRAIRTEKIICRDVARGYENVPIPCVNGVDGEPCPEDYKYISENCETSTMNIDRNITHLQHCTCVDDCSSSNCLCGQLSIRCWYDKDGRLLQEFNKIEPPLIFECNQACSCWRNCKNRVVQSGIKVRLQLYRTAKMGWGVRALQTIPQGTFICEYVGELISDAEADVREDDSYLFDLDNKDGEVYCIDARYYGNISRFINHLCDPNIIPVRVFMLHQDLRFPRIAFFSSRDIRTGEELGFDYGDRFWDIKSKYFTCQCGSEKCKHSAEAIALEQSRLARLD
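Readings reflect AlphaScreen signal from monomethyl-H3K9 antibody detection. HMT at 20 nM; substrate b-H3K9 500 nM; cofactor SAM 20 uM; 2 h RT reaction; compounds tested as titrations in qHTS with 15 min preincubation.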
ALOX12 inh = blocks human arachidonate 12S-lipoxygenase; P18054; purified 12hLO, xylenol orange hydroperoxide absorbance; Potency, µM (titrated, usually from 108 µM), for inactives: top-dose activity change, negative = inhibition, actives largely listed as inhibitors; 580,000 compounds, 1.1% hits; AID 1671190; note: % is set by controls: 0 for no effect and ±100 for the full control effect
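Purified human 12hLO at 150 nM in 25 mM Hepes, 0.01% Triton X-100, pH 7.0, preincubated 15 min at room temperature with compound. Reaction started with 40 uM arachidonic acid, 30 min at room temperature. Hydroperoxide measured by Fe-xylenol orange, 573/405 nm absorbance ratio.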
Numbers without * were called inactive; i = inactive; ? = inconclusive; · = no result given; [ ] = remark or other dose. Calls come from the whole dose curve; as a rule, active = well fitted curve in the direction sought with a large enough effect; inconclusive = small, poorly fitted or top-dose-only effect, or another doubt; inactive = no such curve, though single readings can be large; an effect the other way counts as inactive or inconclusive. Potency is the fitted concentration of half-maximal effect.

SMILES | VDR inh | Sfp inh | Glioma ERSR ind | G9a block | ALOX12 inh
c1coc(CN2CC(Oc3ccc(-c4noc(-c5ccncc5)n4)cc3)C2)c1 | · | · | · | · | -20.8%
Cn1nc(C(=O)N2CCc3sccc3C2)c2ccccc2c1=O | · | · | · | · | 39.4%
Cc1ccsc1C(=O)N1CCN(S(=O)(=O)c2cccs2)CC1 | -0.3% | 15.6% | -4.0% | 1.6% | i
CCCNc1c(NC(=O)Cc2ccc(OC)cc2)c(=O)oc2ccccc12 | · | · | · | · | -5.2%
Cc1c(C(=O)NCC2COc3ccccc3O2)oc2ccc(S(=O)(=O)N3CCOCC3)cc12 (stereo not drawn) | 16.6% | 3.3% | -2.1% | 50.1µM* | -24.7%
O=C(NCc1ccc(S(=O)(=O)N2CCCC2)cc1)c1n[nH]c2ccccc12 | · | · | · | · | 18.1%
Cc1noc(C)c1-c1nc(NCCN2CCOCC2)c2ccccc2n1 | -14.6% | -28.5% | -1.6% | -44.0%[0.501 µM] | 56.2µM*
CC(C)c1ccc(NC2CCCN(C(=O)c3ccc(N4CCOCC4)cc3)C2)cc1 (stereo not drawn) | -15.5% | -3.1% | 2.4% | -24.7% | 0.0%
CCn1c(C)nc2cc(C(=O)NNC(=S)Nc3ccc(Cl)cc3)ccc21 | -4.6% | -27.4% | 0.0% | ? | 0.6%
CCOCCOC(C)C(=O)NCC(CC)c1ccccc1 (stereo not drawn) | · | · | · | · | 22.6%
CSCc1nc2sc(C(=O)Nc3nc(C)cs3)c(C)c2c(=O)[nH]1 | -1.2% | -13.3% | ? | 44.7µM* | 31.6%
CN(Cc1ccco1)c1nc(-c2ccoc2)nc2ccccc12 | 44.7µM* | ? | -3.7% | 7.5%[0.501 µM] | ?
COc1ccc2ccccc2c1CN1CCC2(CC1)[C@H](O)C[C@@H]2OCCN | · | · | · | · | 110.0%
CCc1ccc2[nH]c(C)c(CN3CCCC(C)C3)c(=O)c2c1 (stereo not drawn) | · | · | · | · | 91.2%
Cc1ccc(NC(=O)CCc2c[nH]c3ccccc23)cc1 | · | · | · | · | -28.5%
COCCOc1nc2c(c(=O)n(C)c(=O)n2C)n1C(C)c1ccccc1 (stereo not drawn) | · | · | · | · | 30.4%
O=C(CCCN1C(=O)/C(=C/c2ccc3c(c2)OCO3)SC1=S)Nc1ccc(C(=O)O)cc1 | ? | 8.3% | -14.7% | 28.5% | 14.1µM*
S=c1[nH]cc(-c2ccccc2)n1-c1cccc(Cl)c1 | 0.6% | -8.8% | -2.6% | 1.12µM* | 4.7%
CN(C)c1ccc(-c2nc3ccc(Cl)cn3c2Nc2ccc3c(c2)OCCO3)cc1 | -1.6% | · | 8.6% | ? | 5.62µM*
FC(F)(F)c1cc(-c2ccco2)nc(NCc2ccccc2)n1 | -12.5% | 20µM* | -2.4% | ? | ?
Cc1c(CCNC(=O)c2ccc3c(c2)OCO3)sc2nc(-c3ccc(F)cc3)nn12 | · | · | · | · | -19.7%
COc1cccc(Cn2c(=O)c(-c3cn(C)c4ccccc34)nc3cnc(OC)nc32)c1 | -7.6% | 5.5% | -3.8% | -3.9%[0.501 µM] | 39.8µM*
O=C(c1c[nH]c2ccccc12)C(NCc1ccccc1)c1ccccc1 (stereo not drawn) | · | · | · | · | 15.1%
COc1ccc2c(CNc3ccccc3C)cc(=O)oc2c1 | · | · | · | · | 2.5%
COCC(C)N=C1NN=C(c2cc(C)n(Cc3ccccc3Cl)c2C)CS1 (stereo not drawn) | -6.6% | -20.4% | 0.8% | 39.8µM* | ?
SMILES | VDR inh | Sfp inh | Glioma ERSR ind | G9a block | ALOX12 inh
O=C(CC1CCOCC1)Nc1ccc(OC(F)(F)F)cc1 | · | · | · | · | 9.5%
O=[N+]([O-])c1ccc(N/N=C/c2cccc(O)c2O)c(S(=O)(=O)N2CCOCC2)c1 | 11.4% | -6.0% | -3.2% | 35.5µM* | ?
Cc1cc2oc(C(=O)Nc3sc4c(c3C(=O)NCc3ccccc3)CCCC4)cc(=O)c2cc1C | -1.6% | · | -3.7% | -4.8%[59 µM] | 0.1%
O=c1c2cn[nH]c2[nH]c(=S)n1-c1cccc(Cl)c1 | -5.3% | -23.4% | 3.4% | 31.6µM* | -14.3%
S=C(NN=C1CCC(c2ccccc2)CC1)NC1CCCCC1 (stereo not drawn) | · | · | · | · | 35.5µM*
O=C(OCC(=O)N1CCCCCC1)c1ccc(S(=O)(=O)NCc2ccco2)cc1 | · | · | · | · | 17.2%
O=C(Cc1cccc(F)c1)N1CCC2(CCC(=O)N(CC3CC3)CC2)CC1 | · | · | · | · | -7.2%
O=[N+]([O-])c1ccc(NC(=S)NCCc2ccccc2)cc1 | -13.8% | -18.3% | 0.8% | 44.7µM* | 44.7µM*
